# tim10-1 inh: growth inhibitors of tim10-1 mutant yeast, primary screen, luminescence, uHTS. S. cerevisiae tim10-1 ts strain growth, BacTiter-Glo, 24 h. AID 463190, 2010. inhibition, % at 20 µM. hit rate 2.2% among 330,000;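 active = inhibition of at least 40%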;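 note: mutant grown at 25 °C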
# EBI2 antag: EBI2 receptor antagonists, beta-arrestin recruitment, primary screen, cell-based, luminescence, 7a,25-OHC stimulation, uHTS. 7a,25-OHC stimulated. G-protein coupled receptor 183 (Homo sapiens), P32249. inhibition, % at 5 µM. hit rate 0.81% among 360,000; in the data active = inhibition above about 38%;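 note: enzyme fragment complementation signal reports receptor beta-arrestin coupling in cells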
# Target sequence (P32249 whole entry, looked up, the tested form may be a part): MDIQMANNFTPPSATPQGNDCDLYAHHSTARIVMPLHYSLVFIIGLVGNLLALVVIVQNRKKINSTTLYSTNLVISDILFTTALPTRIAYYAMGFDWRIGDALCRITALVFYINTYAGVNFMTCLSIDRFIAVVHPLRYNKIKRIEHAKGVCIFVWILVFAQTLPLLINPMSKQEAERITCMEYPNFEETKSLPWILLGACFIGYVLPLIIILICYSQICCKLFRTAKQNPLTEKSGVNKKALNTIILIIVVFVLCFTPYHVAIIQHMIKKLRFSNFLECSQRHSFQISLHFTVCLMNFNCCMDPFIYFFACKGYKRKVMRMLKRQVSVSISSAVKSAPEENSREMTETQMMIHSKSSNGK
# SKKanGAS inh: S. pyogenes SKKanGAS growth inhibitors in kanamycin, primary screen, streptokinase expression inhibitor project, SKKanGAS strain, BacTiter-Glo luminescence. 6 h. inhibition, % at 7.5 µM. hit rate 1.3% among 300,000;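 active = mean replicate score, as percent of positive control median, at least 50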;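 note: strain carries kanamycin resistance gene driven by streptokinase promoter and grows in 40 µg/ml kanamycin; loss of luminescence reflects streptokinase promoter inhibition or plain growth inhibition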
# PfHsp90 yeast 2: growth inhibition of PfHsp90-expressing yeast, primary screen, antimalarial PfHsp90 inhibitor project, S. cerevisiae, BacTiter-Glo luminescence, single point, set 2 | BacTiter-Glo ATP, 48 h; yeast lacking PDR1 and PDR3 efflux regulators | inhibition, % at 9.4 µM | hit rate 0.32% among 310,000 | AID 504621, 2011;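 active = every replicate shows inhibition above about 80%, whatever the replicate mean, limit read from the data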
# TIM10 inh: growth inhibitors of isogenic TIM10 control yeast, primary screen, counter-screen for tim10-1 yeast inhibitor project, luminescence, uHTS. hit rate 1.4% among 330,000. AID 463195, 2010. inhibition, % at 10 µM. S. cerevisiae TIM10 strain growth, BacTiter-Glo luminescence, 24 h;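 active = inhibition of 40% or more at the single tested concentration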;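 note: wild-type TIM10 isogenic control strain grown at permissive 25 °C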
# tim23-1 inh: growth inhibitors of tim23-1 mutant yeast, primary screen, luminescence, uHTS; S. cerevisiae tim23-1 growth, BacTiter-Glo luminescence, 24 h; inhibition, % at 20 µM; hit rate 1.3% among 330,000;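 active = growth inhibition of the mutant yeast at or above 50%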;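 note: temperature-sensitive mutant grown at 25 °C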
# tim10-1 conf: growth inhibitors of tim10-1 mutant yeast, confirmation, single concentration, luminescence, S. cerevisiae; inhibition, % at 20 µM; hit rate 56% among 7,400; shares compounds with tim10-1 inh; S. cerevisiae tim10-1 ts strain growth, BacTiter-Glo, 24 h;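 active = inhibition of yeast growth at or above a set limit in either of two repeat tests at 20 µM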;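 note: tim10-1 mutant grown at permissive 25 °C to find synthetic lethal compounds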
# A number is an active result; - = inactive; . = no result given. Shown are actives, neighbours in structure and some others; about 4.7% of the full set was active somewhere.
SMILES,tim10-1 inh,EBI2 antag,SKKanGAS inh,PfHsp90 yeast 2,TIM10 inh,tim23-1 inh,tim10-1 conf
COc1ccc(CNC(=O)CC2C[C@H](C(=O)N3CCOCC3)[C@@]3(CCC4CCCC4)c4[nH]c5ccccc5c4CCN3C2=O)cc1OC (some centres undefined),-,-,.,-,-,-,.
COc1ccc2cc3cc(C(=O)N(C)C4CCCCC4)oc3nc2c1,45,-,-,-,-,-,-
CCOC(=O)c1ccc(Nc2nc(C(=O)OCC)nc3ccccc23)cc1,-,-,-,-,-,-,.
CC1CN(c2nc3c(c(=O)n(Cc4ccc(Cl)cc4)c(=O)n3C)n2C)CC(C)O1 (centres undefined),44,-,-,-,-,-,-
CC(OC(=O)C1CCN(S(=O)(=O)c2ccc(C(C)(C)C)cc2)CC1)C(=O)N(C)C1CCCCC1 (centres undefined),.,-,.,-,.,.,.
COc1cc(CN2CCN(C3CCC3)CC2CCO)cc(OC)c1 (centres undefined),-,-,-,-,-,-,.
Cc1ccc(NC(=S)NNC(=O)c2ccccc2OC(F)F)cc1,40,-,-,-,-,-,39
CC(C)c1cc(NCC2CCCO2)n2c(nc3ccccc32)c1C#N (centres undefined),48,-,-,-,-,-,34
O=C(Nc1nc(-c2ccc(Cl)s2)cs1)c1cccs1,42,-,-,-,-,-,-
O=C(NNC(=S)NC1CCCCC1)c1sc2ccccc2c1Cl,49.8,-,-,-,-,-,-
O=C(Nc1nncs1)c1cc2c(s1)CCC2,-,-,-,-,-,-,.
Cc1cc(Nc2ccccc2)nn1C(=O)c1ccc(Br)cc1,53,-,50,-,-,-,-
Cc1sc(N/N=C/c2ccco2)nc1-c1ccccc1,43,-,-,-,-,-,-
CCN(CC)c1nc(-c2cccc(OC)c2O)nc2ccccc12,47,-,-,-,-,-,36
COc1ccccc1C(=O)NCC(=O)OCC(=O)Nc1ccc2[nH]c(=O)[nH]c2c1,-,-,-,.,-,-,.
CCOc1ccccc1CNC(=O)c1ccc(NC(=O)C2=C(C)OCCS2)cc1,-,-,-,-,-,-,.
CCN=C1S/C(=C/c2ccc(-c3ccc(F)cc3)o2)C(=O)N1CC,45,-,-,-,-,-,29
Oc1cc(Br)ccc1C=Nc1ccc(N2CCCCC2)cc1,42.1,-,-,-,-,-,-
COCCCNc1c2c3c(cccc3[nH]c1=O)C(=O)c1ccccc1-2,40.5,-,.,-,-,-,-
O=C(NNc1nc2ccccc2s1)Nc1ccc(F)cc1,-,-,-,-,-,-,.
O=C(COC(=O)CCS(=O)(=O)c1ccccc1)Nc1cc(S(=O)(=O)N2CCCCC2)ccc1Cl,40,-,-,.,-,-,42
Cc1cccc(OCC(=O)N/N=C\c2cc3c(cc2[N+](=O)[O-])OCO3)c1C,-,-,-,-,-,-,.
CCCc1ccc2oc(C(=O)N3CCC(C(N)=O)(N4CCCCC4)CC3)c(C)c2c1,42.5,-,-,-,-,-,-
CC(=O)c1ccccc1NS(C)(=O)=O,-,-,-,-,-,-,.
Cc1ccc(NC2=C/C(=N/S(=O)(=O)c3cccs3)c3ccccc3C2=O)cc1C,.,-,-,-,.,.,.
Cc1ccc2oc(C(=O)N3CCN(Cc4ncccc4C)CC3)c(C)c2c1,41.0,-,-,-,-,-,-
CCN1C(=O)[C@H]2[C@@H](c3ccc(-c4ccccc4)cc3)N3CCC[C@@]3(C(=O)OC)[C@H]2C1=O,-,-,-,-,-,-,.
CCN(CC)CCCN(C(=O)c1ccco1)c1nc(-c2ccc(Cl)cc2)cs1,41,-,-,-,-,-,-

# Assay outcomes: PubChem, several laboratories
